Hits are enriched below; roughly 1.3% of the tested compounds scored in any of these assays.
FEN1 inh = blocks human flap endonuclease 1 | P39748 | Recombinant FEN1 flap cleavage, fluorescence, 15 min | Potency, µM (doses to about 114 µM), for the others: at the highest dose activity change, negative = inhibition, hits mostly inhibitors | hit rate 0.35% among 390,000; further: potency means the concentration at half of the fitted maximal effect; on the % scale 0 is the no-effect control and ±100 the full control effect; nearly all actives have a fitted effect of over 65% in size
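Read-out was taken twice, immediately and after 15 min, following addition of 50 nM substrate to 10 nM FEN1 that had sat with test compound for 15 min at room temperature. Curves came from a four-parameter Hill model.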
Pin1 inhibitor = inhibitors of human Pin1; Pin1 FP peptide displacement, HiFluor488, 10 min; Potency, µM (doses to about 115 µM), for the others: at the highest dose activity, negative = inhibition, hits mostly inhibitors; hit rate 0.009% among 390,000; active means well fitted inhibition curve with a large enough effect in the polarisation, with a control signal flat, not every such curve was filed as active; inconclusive means small, poorly fitted or top-dose-only effect, or effect the other way, or a change in a side signal; inactive means no such curve, though single readings can be large or run the other way; the % refers to the polarisation; further: potency means the concentration at half of the fitted maximal effect; on the % scale 0 is the no-effect control and ±100 the full control effect
Target sequence (Q13526 whole entry, looked up): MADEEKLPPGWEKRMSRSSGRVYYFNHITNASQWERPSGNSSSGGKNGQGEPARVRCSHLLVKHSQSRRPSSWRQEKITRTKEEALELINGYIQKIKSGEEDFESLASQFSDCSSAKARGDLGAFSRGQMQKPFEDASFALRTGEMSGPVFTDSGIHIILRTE
WRN helicase inh = WRN helicase (human) inhibition | Q14191 | hit rate 0.46% among 360,000 | WRN helicase unwinding, fluorescent forked duplex, kinetic | AID 651768 | Potency, µM (highest dose often 114 µM), for inactives: top-dose activity change, negative = inhibition, hits mostly inhibitors; further: potency means the concentration at half of the fitted maximal effect; on the % scale 0 is the no-effect control and ±100 the full control effect; nearly all actives have a fitted effect of over 55% in size
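Primary qHTS, 1536-well format. 20 nM WRN + compound, 15 min RT; start with 100 nM forked fluorophore/quencher duplex, 2 mM ATP (final); kinetic read ex 525/em 598 nm.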
PGK inhibitor = inhibitors of T. brucei phosphoglycerate kinase; P07378; PGK/GAPDH coupled, Kinase-Glo luminescence, 60 min; Potency, µM (top dose mostly 57.5 µM), for inactives: top-dose activity change, negative = inhibition, hits mostly inhibitors; hit rate 0.043% among 380,000; further: potency means the concentration at half of the fitted maximal effect; on the % scale 0 is the no-effect control and ±100 the full control effect; nearly all actives have a fitted effect of over 60% in size
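Recombinant glycosomal PGK reaction used 1,3-bisphosphoglycerate generated in-well by GAPDH (100nM final) in 100mM TEA pH 7.6, 5mM MgCl2, 0.01% Tween-20. After 60 minutes at room temperature, ATP was read by Kinase-Glo Plus luminescence end-point.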
PI5P4Ka inh = PI5P4K alpha (human) kinase inhibition; PI5P4Kalpha enzyme, ADP-Glo luminescence, 60 min; active compounds read low; max response, %; hit rate 1.2% among 330,000; active means max response of -50% or lower; inconclusive means between -30% and -50%; inactive means -30% or higher; further: value at the top dose of about 77 µM; on the % scale 0 is the no-effect control and ±100 the full control effect
Target sequence (P48426 whole entry, looked up): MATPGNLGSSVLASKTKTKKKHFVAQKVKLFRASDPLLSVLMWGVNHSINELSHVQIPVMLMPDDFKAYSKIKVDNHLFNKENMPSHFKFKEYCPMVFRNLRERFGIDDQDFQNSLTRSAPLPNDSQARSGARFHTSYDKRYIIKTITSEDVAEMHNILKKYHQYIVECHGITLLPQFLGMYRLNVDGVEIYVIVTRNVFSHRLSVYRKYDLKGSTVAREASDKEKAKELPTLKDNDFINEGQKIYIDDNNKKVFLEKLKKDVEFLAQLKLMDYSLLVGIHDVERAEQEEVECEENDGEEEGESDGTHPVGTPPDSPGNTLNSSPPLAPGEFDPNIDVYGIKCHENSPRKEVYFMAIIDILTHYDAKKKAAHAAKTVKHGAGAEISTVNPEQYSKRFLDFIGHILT
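Quantitative HTS of the MLSMR library against PI5P4Kalpha with substrate. ATP added last at 5 microM final; room temperature, 60 minutes. Remaining ATP depleted, ADP converted and read as luminescence.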
Glioma ERSR ind = ER stress response induction in glioma | U87-MG GRP78 promoter luciferase reporter, 16 h | Potency, µM, for inactives: at the top dose activation, usual class: activators | hit rate 0.02% among 420,000 | AID 602332; further: potency means the concentration at half of the fitted maximal effect; series mostly up to about 76 µM; % of control where 0% means no effect; nearly all actives have a fitted effect of over 35% in size
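ERSR induction read as luciferase luminescence (Bright-Glo, 10 min at room temperature) in stably transfected human U87-MG glioma cells exposed to compounds for 16 h, using GRP78 as sensor.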
* hit, by the source's call; i = inactive; ? = inconclusive; . = no result given; ! = repeats disagree; [ ] = another dose, or the depositor's remark. Unless noted, the call rests on the fitted dose curve; in most records, active means well fitted curve in the direction sought with a large enough effect; inconclusive means small, poorly fitted or top-dose-only effect, or another doubt; inactive means no such curve, though single readings can be large; an effect the other way counts as inactive or inconclusive.

SMILES	FEN1 inh	Pin1 inhibitor	WRN helicase inh	PGK inhibitor	PI5P4Ka inh	Glioma ERSR ind
CCc1cc(C(=O)NCc2c(C)ncc3c2CCN(C(=O)C2=CCCC2)C3)no1	.	.	.	.	.	-4%
O=C1NC(=S)S/C1=C\c1cccc([N+](=O)[O-])c1	?	?	-7%[11.6 µM]	-8%	-65*	0%
O=S(=O)(c1ccc(-c2n[nH]c(=S)o2)cc1)N1CCCC1	1%	-6%	-20%	-12%	-83*	-3%
CCOc1cc(/C=C2\C(=O)NN(c3ccccc3)C2=O)cc([N+](=O)[O-])c1O	?	.	?	?	-57*	-1%
O=C(Nc1ccc(C2=NCCN2)cc1)c1ccc(C(=O)Nc2ccc(C3=NCCN3)cc2)c([N+](=O)[O-])c1	40µM*	?	?	2%	-28	0%
C/C=C\C=C\C(=O)Nc1cccc(C2=NOC3(C2)C[C@H](C(N)=O)N(C(=O)c2ccccc2C(=O)c2ccccc2)C3)c1 (stereo not given in full)	-14%	42%	-1%	-8%	-52*	-3%
CCN1C(=O)CC(CC(=O)N2CCC(c3nc4ccc(F)cc4[nH]3)CC2)(c2ccccc2C)C1=O (stereo not given)	.	.	.	.	.	-6%
CN(C)CC(C)(O)c1ccc2c(c1)CN(Cc1cccn1-c1ncccn1)CCO2 (stereo not given)	.	.	.	.	.	-3%
CCOC(=O)C1CCN(C(=O)Cn2ncc3c4ccccc4n(Cc4ccc(F)cc4)c3c2=O)CC1	9%	25%	.	8%	.	40µM*
COc1ccc(/C=C2\SC(=N)N(c3nccs3)C2=O)cc1OC	79µM*	?	-25%[57.1 µM]	-3%	-23	?
CN(Cc1cccc2ncccc12)C(=O)c1cnn(-c2ncc3c(n2)-c2ccccc2CC3)c1C1CC1	.	.	.	.	.	-7%
COc1ccc(C(=O)COC(=O)c2ccccc2O)c(OC)c1	-14%	?	-24%	0%	-57*	9%
N#C/C(=C/c1ccc(-c2ccc(S(N)(=O)=O)cc2)o1)C(=O)Nc1ccccc1	-8%	?	-12%	-3%	?	-9%
Oc1cccc(/C=N/NC(=S)Nc2cccnc2)c1O	?	?	?	-16%	-66*	1%
N#CCC(=O)N/N=C/c1coc2ccccc2c1=O	-5%	45%	-13%[11.6 µM]	-10%	-86*	-3%
Cc1cnc(-n2ncc(C(=O)N(C)C3CCOC3)c2C)nc1-c1ccc(F)cc1 (stereo not given)	.	.	.	.	.	3%
COc1cc(/C=C2\SC(=Nc3ccccc3)N(Cc3ccco3)C2=O)ccc1OC(C)C(=O)O (stereo not given)	-7%	-17%	-21%	2%	-18	?
COC(=O)c1ccc([C@H]2Nc3ccc(S(=O)(=O)Nc4ccc(F)cc4)cc3[C@H]3C=CC[C@H]32)cc1	-20%	-5%	.	9%	.	-3%
CN(C(=S)NC(=O)c1ccc(Cl)cc1)C1CCCCC1	5%	?	-28%	2%	-98*	?
O=C(O)c1ccccc1-c1c2cc(Br)c(=O)c(Br)c-2oc2c(Br)c(O)c(Br)cc12	.	.	.	.	.	-4%
Cc1ccc(C2CC(c3ccc(NS(C)(=O)=O)cc3)=NN2C(=O)c2ccco2)cc1 (stereo not given)	2%	21%	-10%	i	-27	-3%
COC(=O)c1c(NC(=O)COC(=O)c2ccccc2O)sc2c1CCCCC2	6%	2%	2%[57.1 µM]	3%	1	-1%
CCCCCCCCNCCS(=O)(=O)NN1CCOCC1	-13%	2%	-4%	8%	-69*	1%
O=C(NC1CC1)c1ccc2c(c1)ncn2C1CCCC1	-2%	-6%	3%	.	.	0%
CNC(=O)Nc1ccc(Cn2cc(C(F)(F)F)ccc2=O)cc1	-2%	-7%	1%	2%	-7	-4%
SMILES	FEN1 inh	Pin1 inhibitor	WRN helicase inh	PGK inhibitor	PI5P4Ka inh	Glioma ERSR ind
Cc1cc(O)c(C(=O)/C=C/c2cccc([N+](=O)[O-])c2)c(=O)o1	-9%	?	-27%	-11%	-86*	-3%
Cc1cccc(CN2C[C@H](Sc3ccccn3)C[C@H]2C(=O)Nc2ccc3sc(C)nc3c2)c1	.	.	.	.	.	-5%
NC(=O)c1c(NC(=O)COC(=O)c2ccc(O)c(Cl)c2)sc2c1CCCC2	?	22%	-33%	-4%	-55*	-1%
O=C1/C(=C\c2cc(Br)cc(Br)c2O)SC(=S)N1Cc1ccccc1	?	16%	40µM*	-26%	?	1%
COc1ccc(NC(=S)NNc2ccc(S(=O)(=O)Nc3ccccc3C(=O)O)cc2[N+](=O)[O-])cc1	?	-28%	-10%[11.6 µM]	-25%	-71*	-8%
Cn1nnnc1Sc1ncnc2scc(-c3ccc(N)cc3)c12	.	-1%	.	.	.	.
CCNc1nc2[nH]c(=O)c3c(c2s1)OC(N)=C(C#N)C3c1ccc(C)cc1 (stereo not given)	-13%	?	-30%	8%	-67*	-1%
COc1ccc(C(=O)COC(=O)c2cnc(C)cn2)c(OC)c1	0%	-1%	-8%	-10%	-56*	-6%
Cc1ncc2c(c1CNC(=O)c1ccc3c(c1)OCO3)CCN(C(=O)c1noc3c1CCCC3)C2	.	.	.	.	.	-4%
COc1ccc(C(=O)NCc2ccc3c(c2)cc(C)n3C)cc1OC	-15%	5%	-8%	-10%	1	-2%
COc1ccc(NS(=O)(=O)c2cccc(C(=O)NN=Cc3cc(Br)c(O)c(Br)c3)c2)cc1	?	?	?	-7%	-50*	-1%
Cc1cc(C)n2c(SCC(=O)N(CCC#N)c3ccc4c(c3)OCCO4)nnc2n1	.	.	-7%[11.6 µM]	-20%	-61*	-3%
CC(C)n1c(S(=O)(=O)O)nc2ccccc21	1%	-9%	-10%	i	2	0%
CC1CCCC(NC(=O)COC(=O)c2ccc([N+](=O)[O-])o2)C1C (stereo not given)	?	-12%	2%	-5%	0	-2%
COc1ccc(C(=O)OCC(=O)Nc2sccc2C(N)=O)cc1OC	-1%	?	-8%	-8%	-7	-3%
COc1cc(=O)n2c(c1C(=O)N(C)Cc1ccsc1)CCN(Cc1c(C)nn(C)c1Cl)CC2	.	.	.	.	.	-4%
CN1CCN([C@@H](c2ccccc2)c2ccc(Cl)cc2)CC1	.	.	.	.	.	-5%
Cc1occc1C(=O)N/N=C/c1ccc(N(C)C)cc1	0%	-7%	-5%	25µM*	?	-15%
Cc1nc2ccn(Cc3ccco3)c(=O)c2cc1C(=O)Nc1ccc(F)cc1	17%	3%	.	1%	.	-4%
CCCCN(C(=O)Cn1ncc(Cl)c(Cl)c1=O)c1c(N)n(CC(C)C)c(=O)[nH]c1=O	-20%	?	-34%	-12%	-52*	-17%
NN1C(=O)c2cccc3c(C(=O)O)ccc(c23)C1=O	4%	-1%	4%	-1%	-64*	0%
Cc1cccc(CNC(=O)c2cnn(-c3ncc(C)c(-c4cccs4)n3)c2C2CC2)n1	.	.	.	.	.	-3%
COc1ccc(/C=N\NC(=O)c2cc(O)c(O)c(O)c2)cc1CN1CCN(c2ccc(F)cc2)CC1	14µM*	-1%	-2%	3%	-25	-2%
O=S(=O)(c1ccc(-c2n[nH]c(=S)o2)cc1)N1CCCCC1	3%	-1%	-18%	i	-77*	-1%
Nc1cccc2c(N)cccc12	.	.	.	.	.	0%
Brc1cccc[n+]1CCCCCC[n+]1ccccc1Br	79µM*	.	.	.	.	-4%
